Hit rate of the full screen: of about 290,000 compounds, about 3,000 (1%) were called active. Cut-off read from the data, not from the text of the source: active = inhibition mostly above about 36% (no sharp cut-off); inactive = mostly below about 34%. The list comes from a sample in which actives are over-represented; it also holds similar structures and randomly drawn compounds.

What is called inhibition is the relative decrease from the control value, in per cent.

The assay is described as follows: inhibition of NOD1-driven NF-kB reporter – cell-based, luminescence, uHTS, primary screen (AID 1578).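 Note: HEK-293T reporter cells stimulated with the NOD1 agonist gamma-tri-DAP.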 The settings on record: NOD1-driven NF-kB luciferase reporter cells, at 4 µM, hits give high values. A general note: Reporter assays use an easily measured gene product as a stand-in for the process of interest.
As to `Cc1ccccc1CSCCNC(=O)CCSc1ccccc1`, the inhibition is 71.3% (active). As for `Cc1cc(Cl)cc(Cl)c1OCC(=O)NCc1ccco1`, the inhibition is 20.4% (inactive). To `COc1cc2c(cc1OC)CN(C(=O)COc1ccc(C#N)cc1)CC2` belongs 10% (inactive); to `O=C(COc1ccc(Cl)cc1)N1CCN(C(=O)c2ccccc2F)CC1`, 27.3% (inactive); to `c1ccc(-c2nnnc3ccccc23)cc1`, -26.7% (inactive).

For `Cc1cc(/C=C2/SC(=S)N(c3ccc([N+](=O)[O-])cc3)C2=O)c(C)n1-c1cccnc1`, the inhibition was 74.8% (active). For the molecule `COc1ccc(/C=N/NC(=O)c2cc(C3CC3)[nH]n2)cc1OC`, the inhibition is -1.2% (inactive). To `COCCN(Cc1cc2cc(C)ccc2n2nnnc12)C(=S)Nc1cccc(C)c1` belongs 33.3% (inactive); to `O=C(C1COc2ccccc2O1)N1CCc2ccccc21` (stereo not drawn), -44.3% (inactive). Turning to `COc1ccc(CNc2cc(NCCCO)c([N+](=O)[O-])c3nonc23)cc1`, the inhibition was 48.5% (active).

As to `COc1ccc(C(CC(=O)O)NC(=O)c2cccs2)cc1` (stereo not drawn), the inhibition is -11.2% (inactive). To `CCOC(=O)CNC(c1ccccc1)c1cc(Br)ccc1NC(C)=O` (stereo not drawn) belongs -27.2% (inactive); to `O=C1N/C(=N\c2ccccn2)SC1Cc1ccc(Cl)cc1` (stereo not drawn), 103% (active); to `COCCCNC(=O)C(=O)Nc1cc2c3c(c1)CCC(=O)N3CCC2`, 19.6% (inactive). In the case of `Cc1ccc(C(=O)OC/C(O)=C(\C#N)c2nc3ccccc3[nH]2)cc1S(=O)(=O)N1CCOCC1` it was 20.1% (inactive); in that of `O=C(Cc1ccc([N+](=O)[O-])cc1)N1CCN=C1SCc1ccccc1`, -5% (inactive); in that of `O=C(NCc1cccnc1)C1CCCN(S(=O)(=O)c2ccccc2)C1` (stereo not drawn), -13.3% (inactive). In the case of `COc1cc(-c2noc(C)c2-c2ccc(N(C)C)nc2)cc(OC)c1OC` it was 62% (active); in that of `CCCCCn1c(C)c2c(OCC)cccc(=O)c2c1C`, -1% (inactive). In the case of `COCCCNC(=S)Nc1cc2oc3ccccc3c2cc1OC`, the inhibition is 5.2% (inactive). As for `Cc1cc(C(=O)COC(=O)c2ccccc2O)c(C)n1Cc1cccs1`, the inhibition was 99.2% (active).

For `COC(=O)C1(CCSC)NC(c2ccco2)C2C(=O)N(C)C(=O)C21` (stereo not drawn), the inhibition was -7.2% (inactive).

As to `C=CCn1c(=O)c2ccccc2n2c(SC(C)C(N)=O)nnc12` (stereo not drawn), the inhibition is -5.9% (inactive).

Turning to `C=CCn1c(COc2ccc(Cl)cc2)nnc1SCC(=O)N/N=C/c1ccccc1`, the inhibition was 1.1% (inactive). On to `COc1ccc(CNc2ncnc3sccc23)cc1`, for which the inhibition was 41.7% (inactive). To `CCCCCCn1ccc(=N)cc1` belongs 41.6% (inactive); to `COc1ccc(N2C(=O)c3ccc(C(=O)Nc4cc(OC)ccc4OC)cc3C2=O)cc1`, -3.6% (inactive). In the case of `CC(=O)C1=C(O)C(=O)N(c2nccs2)C1c1ccccc1` (stereo not drawn) it was -8.5% (inactive); in that of `O=[N+]([O-])c1ccc(-c2c(O)c3ccccc3c3nc4ccccc4nc23)cc1`, 87.7% (active). For `c1ccc2c(CCNc3ncnc4nc[nH]c34)c[nH]c2c1`, the inhibition was 20.4% (inactive).

Turning to `Cc1ccc(S(=O)(=O)N2CCN(C(=O)CSC3CCCC3)CC2)c(C)c1`, the inhibition was -8.8% (inactive). In the case of `COCCN1C(=O)c2cc(C(=O)Nc3cccc(F)c3)ccc2C1Nc1cccc(F)c1` (stereo not drawn) it was 2.2% (inactive); in that of `CCOC(=O)c1c(C)oc2c1c(C=NCCC(=O)O)c(O)c1ccccc12`, -16.5% (inactive). In the case of `COc1ccc(C)cc1-n1nc2ccccc2n1` it was -40% (inactive); in that of `Cc1cc(C)nc(NS(=O)(=O)c2ccc(NC(=O)c3ccccc3[N+](=O)[O-])cc2)n1`, -22.1% (inactive). To `COC(=O)c1sccc1NC(=O)CSc1ccccc1NS(=O)(=O)c1ccc(Cl)cc1` belongs 44.2% (inactive); to `COc1cc(C(=O)NC(=S)N(C)Cc2ccccc2)cc(OC)c1OC`, -14.8% (inactive); to `CN(Cc1nccn1C)C(=O)c1cc(COc2ccc3ncccc3c2)on1`, -6.6% (inactive).

As to `CCOC(=O)N1CCC(NC(=O)CN2C(=O)CSc3nc(C)cc(C)c32)CC1`, the inhibition is -2.4% (inactive). In the case of `CCc1ccc(NC(=S)N2CCN(S(=O)(=O)c3ccccc3)CC2)cc1` it was -13.5% (inactive); in that of `CCSC1=C(C#N)C(=O)n2c1cc1c2CCCC1`, 67% (active); in that of `COc1ccc(CC(=O)Nc2ccc(OC)nc2)cc1`, -29.9% (inactive).

As to `Cc1cccc(CSc2ncnc3nc[nH]c23)c1`, the inhibition is -13.3% (inactive). To `O=C(Cc1sc(-c2ccccc2Cl)nc1-c1ccccc1)Nc1ccccc1` belongs -49.4% (inactive); to `CC1=NN2C(=N)/C(=C\c3ccc(SCc4ccccc4)o3)C(=O)N=C2S1`, 9.5% (inactive). Turning to `Fc1ccccc1/C=C1\CCCC2=C1Nc1nnnn1C2c1ccccc1F` (stereo not drawn), the inhibition was 11.4% (inactive). In the case of `COc1ccc(CCC(=O)N(c2nnc(-c3cccnc3)s2)C(C)C)cc1` it was -14.2% (inactive); in that of `COc1cc(-c2nnc3sc(C4CCCCC4)nn23)cc(OC)c1OC`, -20.6% (inactive).

For `CC(=O)Nc1ccc(NC(=O)CCOc2cc(C)ccc2C)cc1`, the inhibition was 46.4% (inactive).

With `O=S(=O)(Nc1ccc(N=Nc2ccc(O)c3ccccc23)cc1)c1ccccc1`, the inhibition is 13% (inactive).

Regarding `Cc1nn2c3ccccc3n(Cc3ccccc3)c2nc1=O`, the inhibition is -20.5% (inactive). To `C(=C\c1ccncc1)/c1ccccc1` belongs -7.3% (inactive); to `O=C(NCCc1ccccc1)C(=O)NCC1OCCCN1S(=O)(=O)c1cccs1` (stereo not drawn), -40.9% (inactive).

Turning to `COc1ccc(N/C=C/C(=O)c2ccccc2)cc1`, the inhibition is -59% (inactive).

For the molecule `COc1ccc(-c2noc(CCC(=O)NCCc3ccccc3)n2)cc1OC`, the inhibition is -7.8% (inactive). In the case of `Cc1c(-c2ccccn2)c(=O)[nH]n1-c1ccc(F)cc1` it was -25.2% (inactive); in that of `O=C(c1ccc(Oc2ccccc2)cc1)C1CCCN(C(=O)c2cnccn2)C1` (stereo not drawn), -4.3% (inactive); in that of `COC(=O)c1sc(N2CCN(c3ccc(Cl)cc3)CC2)nc1N`, 66.9% (active). In the case of `O=C(N/N=C/c1ccccc1Br)C1CC1`, the inhibition was -25.3% (inactive). Take `Cc1nn(C)cc1/C=C/C(=O)c1cccs1`: the inhibition was 112% (active). Turning to `CNC(=O)Cc1csc2ccc(Cl)cc12`, the inhibition was -7.2% (inactive). In the case of `ON=C1c2cc(OCCN3CCCCC3)ccc2-c2ccc(OCCN3CCCCC3)cc21` it was 0.3% (inactive).

In the case of `C(=N\Nc1nc(N2CCCC2)nc(N2CCCC2)n1)/c1ccccc1OCc1ccccc1`, the inhibition was 7.9% (inactive).

Values taken from PubChem BioAssay AID1578 (Sanford-Burnham Center for Chemical Genomics, 2009).
